Bioassay records deposited in PubChem by National Center for Advancing Translational Sciences (NCATS).
An excerpt weighted towards active compounds, which were near 19% of everything screened.
IL1B secr inh = inflammasome signaling inhibition, IL-1 beta readout. THP-1 LPS/ATP IL-1B secretion, AlphaLISA, 16 h; hits give low values. activity change, % at 57.5 µM. 4.7% of 360,000 active. AID 743279; in the data active = activity change below about -50%; inconclusive = mostly about -30% to -49%; also: % is scaled to controls: 0 for no effect and ±100 for the full control effect
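THP-1 cells pretreated 1 hr with compounds (up to 57.5 uM final), then stimulated with LPS (250 ng/mL final) plus ATP (1.25 mM final); secreted IL-1B measured by AlphaLISA after 16 hr, decreased signal indicating inhibition.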
TGFb SMAD3 inh = inhibitors of TGF-b signaling; HepG2 CAGA-GFP TGF-b/SMAD3 reporter, GFP fluorescence, 18 h; TGF-beta stimulated, 500 pg/mL final; Potency, µM (top dose mostly 46.1 µM), for the others: at the highest dose activity, negative = inhibition, most hits filed as inhibitors; 1.2% of 410,000 active; AID 588855; also: potency is read from the fitted curve at half-maximal effect; % is scaled to controls: 0 for no effect and ±100 for the full control effect; nearly all actives have a fitted effect of over 65% in size
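HEPG2 CAGA-GFP reporter cells (1000/well, DMEM with 1% FBS) received compounds, then recombinant TGF-beta at 500 pg/mL final for 18 hours at 37 degrees C. Per-cell GFP summed per well was normalised to unstimulated and stimulated DMSO controls before curve fitting.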
TDP1 block = blocks human tyrosyl-DNA phosphodiesterase 1; recombinant TDP1, AlphaScreen DNA substrate cleavage; 0.28% of 350,000 active; Q9NUW8; AID 485290; Potency, µM (series often up to 130 µM), without a hit: at the top dose activity change, negative = inhibition, usual class: inhibitors; also: potency is read from the fitted curve at half-maximal effect; % is scaled to controls: 0 for no effect and ±100 for the full control effect; nearly all actives have a fitted effect of over 40% in size
Target sequence (Q9NUW8 whole entry, looked up): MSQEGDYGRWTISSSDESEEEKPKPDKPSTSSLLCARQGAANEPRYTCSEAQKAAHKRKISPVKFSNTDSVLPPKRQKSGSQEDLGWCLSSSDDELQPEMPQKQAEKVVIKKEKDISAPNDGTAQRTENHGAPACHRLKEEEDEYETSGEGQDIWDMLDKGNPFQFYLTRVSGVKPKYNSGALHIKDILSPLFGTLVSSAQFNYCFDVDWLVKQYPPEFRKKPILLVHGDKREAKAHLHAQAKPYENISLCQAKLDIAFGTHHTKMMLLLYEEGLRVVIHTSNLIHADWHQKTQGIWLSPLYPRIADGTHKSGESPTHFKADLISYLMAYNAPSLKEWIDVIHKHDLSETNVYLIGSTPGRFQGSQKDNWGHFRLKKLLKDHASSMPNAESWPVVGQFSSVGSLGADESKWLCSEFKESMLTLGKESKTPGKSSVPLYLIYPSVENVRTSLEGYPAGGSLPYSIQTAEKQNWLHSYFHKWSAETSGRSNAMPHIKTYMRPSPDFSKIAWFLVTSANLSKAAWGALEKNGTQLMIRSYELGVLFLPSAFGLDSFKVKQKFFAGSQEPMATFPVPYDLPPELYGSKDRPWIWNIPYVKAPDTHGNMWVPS
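Tdp1 1 nM final; 15 min RT w/ cpd; substrate 15 nM, 5 min; beads 10 ug/ml, 10 min; AlphaScreen read. Neg ctrl: no enzyme.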
TDP1 cell noCPT = qHTS for Inhibitors of human tyrosyl-DNA phosphodiesterase 1 (TDP1): qHTS in cells in absence of CPT; DT40 Tdp1-/- hTDP1 cells, no CPT, ATP luminescence, 48 h; Potency, µM (highest dose often 46.2 µM), without a hit: at the top dose activity change, negative = growth inhibition, most hits filed as inhibitors; 15% of 420,000 active; also: potency is read from the fitted curve at half-maximal effect; % is scaled to controls: 0 for no effect and ±100 for the full control effect; nearly all actives have a fitted effect of over 55% in size
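Chicken DT40 Tdp1-/- cells complemented with human TDP1, screened without camptothecin (DMSO vehicle only), 400 cells/well. Compounds pin-transferred, cells incubated at 37 °C for at least 48 hr. Growth read as ATP-dependent luminescence (CellTiter-Glo, 30 min at RT).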
HepG2 tox = kills HepG2 cells in TGF-b inhibitor counter-screen; HepG2 CAGA-GFP viability, ATP luminescence, 18 h; Potency, µM (doses to about 46.1 µM), for inactives: at the top dose activity change, negative = cytotoxicity, hits mostly cytotoxic; 0.76% of 410,000 active; AID 588856; also: potency is read from the fitted curve at half-maximal effect
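HepG2 CAGA-GFP cells (1000/well, DMEM with 1% FBS) received compound, then TGF-beta at 500 pg/mL final, and were incubated 18 hours at 37 degrees C. Viability was read by CellTiter-Glo luminescence. Media-only wells were set as complete cell-killing and DMSO as no toxicity.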
TDP1 cell CPT = growth inhibition of DT40 Tdp1-/-;hTDP1 cells with camptothecin (screen for TDP1 inhibitors); chicken DT40 Tdp1-/-;hTDP1 cells + 20 nM CPT, ATP luminescence, 48 h; 12% of 420,000 active; Potency, µM (top dose mostly 46.2 µM), without a hit: top-dose activity change, negative = growth inhibition, actives largely listed as inhibitors; also: potency is read from the fitted curve at half-maximal effect; % is scaled to controls: 0 for no effect and ±100 for the full control effect; nearly all actives have a fitted effect of over 55% in size
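Cell growth measured by CellTiter-Glo luminescence after a minimum 48 h, 37 C compound exposure with 20 nM CPT in Tdp1-knockout DT40 cells stably expressing hTDP1, seeded 400/well; qHTS titration format.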
An asterisk follows results filed as active; ? = inconclusive; · = no result shown; [ ] = another dose, or the depositor's remark. Unless noted, calls follow the shape of the dose curve; as a rule, active = well fitted curve in the direction sought with a large enough effect; inconclusive = small, poorly fitted or top-dose-only effect, or another doubt; inactive = no such curve, though single readings can be large; an effect the other way counts as inactive or inconclusive.

SMILES | IL1B secr inh | TGFb SMAD3 inh | TDP1 block | TDP1 cell noCPT | HepG2 tox | TDP1 cell CPT
O=C(C[C@@H]1C[C@H]2c3cc(NC(=O)NC4CCCCC4)ccc3O[C@H]2[C@H](CO)O1)NC1CCCCC1 | ? | -5.8% | · | 14.6µM* | -15.5% | ?
CC(C)CN(C(=O)Cn1nnc(-c2ccc(F)cc2)n1)C1CCS(=O)(=O)C1 (centres undefined) | -16.1 | 4.4% | · | -6.9% | -3.1% | -11.7%
COc1ccc(C(CC(=O)Nc2ccc(C(C)=O)cc2)N2Cc3ccccc3C2=O)cc1 (centres undefined) | · | · | 0.0% | -4.2% | 1.2% | -9.2%
CSc1ccc(Cl)c(C(=O)OCC(=O)N2CCN(c3ccccc3)CC2)c1 | -7.8 | 0.0% | -4.5% | 7.0% | -39.7% | -6.9%
COc1ccc(C2Nc3ccccc3C(=O)N2c2ccccc2)cc1CSc1ccccn1 (centres undefined) | -28.5 | -13.3% | 0.0% | ? | -23.4% | ?
S=C(NCc1ccco1)N1CCN(c2ccc(Cl)cc2)CC1 | -7.4 | -6.3% | 5.4% | 23.1µM* | 1.8% | -3.6%
CN(C)S(=O)(=O)c1cccc(NC(=S)Nc2cccc3cnccc23)c1 | 39.2 | -12.1% | -2.6% | 13µM* | -36.2% | 16.4µM*
COC(=O)c1cc2ccc(OC)cc2c2cc(OC)c(OC)cc12 | -61.0* | -1.9% | -4.8% | ? | -25.6% | ?
Cc1ccsc1C(=O)N(C)CC(=O)Nc1ccccc1Br | -3.4 | 3.5% | -0.8% | -16.5% | 6.4% | -2.4%
Cc1ccccc1OCCn1cc(C=O)c2ccccc21 | -52.7* | ? | 4.5% | -37.4% | -34.2% | ?
CC12CCC(c3c(C(=O)Nc4nccs4)nn(-c4ccccc4)c31)C2(C)C (centres undefined) | -21.1 | 8.7% | 9.6% | 18.4µM* | -43.1% | 16.4µM*
CCOc1ccccc1NC(=O)CSc1nc2ccccc2nc1Cc1ccc(C)cc1 | · | -2.7% | 5.4% | ? | 5.9% | ?
O=C1CCN(S(=O)(=O)c2ccccc2)CCN1CCOCc1ccc(C(F)(F)F)cc1 | 35.4 | ? | · | 13µM* | -18.9% | ?
O=[N+]([O-])c1ccc(N2CCN(C(=S)Nc3ccc(F)cc3)CC2)cc1 | -3.9 | -25.3% | 5.3% | 5.8µM* | 3.3% | 5.17µM*
Cn1c(CN2CCN(CCO)CC2)c(C#N)c2ccccc21 | 38.1 | 21.8% | -1.2% | -14.4% | 9.3% | 1.5%
CCOc1ccc(NC(=O)c2cnc(N3CCCC3)nc2C)cc1 | · | 1.4% | 1.2% | ? | 5.0% | -9.1%
CC(C)c1cc(C(=O)N2CCCC(N3CCN(c4ccc(F)cc4)CC3)C2)no1 (centres undefined) | 23.4 | 3.1% | 4.0% | ? | -6.3% | ?
COc1ccc(-n2ncc(C(=O)N3CCN(Cc4ccccc4)CC3)c2C2CCN(C(=O)OC(C)(C)C)CC2)cc1 | · | -5.0% | 4.2% | 20.6µM* | -4.9% | 13µM*
Cc1ccc(S(=O)(=O)N2CCc3nc(COc4ccccc4)c4c(c3C2)CO[C@@H](C)C4)cc1 | · | · | 7.4%[12.3 µM] | · | · | ·
O=C1c2ccccc2C(=O)N1c1ccncc1 | · | · | 4.9% | · | · | ·
O=S(=O)(Nc1ccc(OC(F)F)cc1)c1ccc(-c2ccon2)s1 | 24.2 | 0.0% | · | ? | -19.0% | 0.8%
COc1ccc(OC)c2sc(NC(=O)CCSc3ccccc3)nc12 | 18.1 | -8.4% | 7.6% | -25.6% | -8.6% | -34.7%
CCC(C(=O)NC1CCCCCC1)n1nc(C)c2c(C)n(-c3ccccc3)nc2c1=O (centres undefined) | 0.0 | -0.9% | 4.7% | ? | 3.5% | ?
CC(C)(C)n1nnnc1C(c1cccnc1)N1CCN(c2cccc(C(F)(F)F)c2)CC1 (centres undefined) | -0.6 | -0.6% | 1.7% | 20.6µM* | 8.8% | 18.4µM*
CCCCCC(=O)Nc1cccc(S(=O)(=O)NC2=NCCCCC2)c1 | 26.0 | -17.4% | 0.3% | -29.8% | 0.2% | -24.1%
